Compounds with a hit are over-represented: about 2.2% of the library has one in this group of screens.
Shn3 3UTR inh: reduction of Shn3 3'UTR firefly luciferase signal, primary screen, Schnurri-3 inhibitor project, cell-based, Clone20 osteoblasts, set 2. hit rate 0.52% among 360,000. Clone20 osteoblast Shn3 3'UTR firefly luciferase, 24 h. inhibition, % at 12.5 µM;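 active means mean inhibition of at least 75% with every replicate also reaching 75%; inconclusive means mean inhibition at least 75% but some replicate below; inactive means mean inhibition below 75%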;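 further: 0% = median of neutral control wells and 100% = pilot-screen positive control compound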
TRPM1 prom inh: inhibitors of MITF-dependent TRPM1 promoter reporter, primary screen, cell-based, SK-MEL-5, single point, luciferase; SK-MEL-5 TRPM1 promoter luciferase, 24 h; inhibition, % at 12.5 µM; hit rate 0.83% among 330,000;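 active means mean inhibition across replicates of 60% or more, whatever share of single replicates reaches that level; inconclusive means some that reach 60%, reason not given; inactive means mean inhibition across replicates below 60%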
PAX8 reporter: inhibitors of PAX8-driven TPO luciferase reporter, primary screen, RMG-I cells, single concentration; SteadyGlo, 24 h; AID 652154, 2013; hit rate 1.2% among 360,000; inhibition, % at 12.6 µM;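 active means mean replicate inhibition at least 60% with every replicate also reaching 60%; inconclusive means only one of the two criteria is met; inactive means mean below 60% and not all replicates reaching 60%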;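 further: luciferase light reporting Pax8 driven TPO promoter activity; plate controls were median of neutral control wells for no effect and mitoxantrone controls for full effect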
LMP1 NFkB inh: EBV LMP1-driven NF-kappaB luciferase reporter inhibitors, primary screen, cell-based, luminescence, single point; hit rate 0.69% among 350,000; inhibition, % at 12.5 µM; LMP1-induced NF-kappaB luciferase reporter cells; in the data active means inhibition above about 41%; inconclusive means no clear call, values can overlap the other calls;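 further: 0% = neutral control wells and 100% = reference inhibitor control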
LGR2 antag: inhibitors of bursicon-induced LGR2 CRE-luciferase signal, primary screen, cell-based, HEK293, CRE-luciferase reporter, bursicon stimulation. Drosophila bursicon receptor LGR2 (rickets). bursicon-stimulated, 4 h. inhibition, % at 9.99 µM. hit rate 0.35% among 380,000. AID 720647, 2013;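 active means drop in luminescence signal, shown as inhibition above about 50% in the replicate tests, limit read from the data, passing the limit was not always enough; inconclusive means probably only some replicates passing the limit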;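 further: agonist challenge used bursicon conditioned medium at about half maximal strength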
EWS-Fli block: EWS/Fli-driven NR0B1 reporter inhibitors, primary screen, A673 cells, NR0B1 luciferase, luminescence, MLPCN library. viability-normalised. AID 651661, 2012. inhibition, % at 12.6 µM. hit rate 0.67% among 350,000;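 active means mean inhibition of at least 50% after viability correction, with every replicate also passing that limit; inconclusive means mean reaches 50% but only one of two replicates passes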;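 further: firefly luciferase signal divided by Alamar Blue viability fluorescence both relative to DMSO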
* marks the source's active call; other numbers are inactive results; ? = inconclusive; . = no result given; ! = not confirmed by another sample.

SMILES	Shn3 3UTR inh	TRPM1 prom inh	PAX8 reporter	LMP1 NFkB inh	LGR2 antag	EWS-Fli block
CCCSc1nc2cc(S(=O)(=O)N3CCOCC3)ccc2n1CC	4	0	-6	67*	-2	.
COc1ccccc1-c1ccc2c(c1)[C@@H]1[C@@H](CCN1S(=O)(=O)c1ccccc1F)[C@H](CO)N2	.	.	81*	.	-19	18
Cc1ccc(C(=O)n2c(N)nc3ccccc32)cc1	62	67*	65*	65*	89*	75*
Oc1ccc(Cl)cc1C1=NNC(c2ccc(Cl)cc2)C1 (stereo unspecified)	-41	-4	11	-8	-34	.
C[C@@H]1CN([C@H](C)CO)C(=O)Cc2cc(NC(=O)CCN3CCOCC3)ccc2O[C@@H]1CN(C)S(=O)(=O)c1ccc(F)cc1	.	.	-11	.	2	-9
COc1ccc(NC(=O)Nc2cccc3c2O[C@@H](CN(C)S(=O)(=O)c2ccccc2)[C@H](C)CN([C@@H](C)CO)C3=O)cc1	.	.	14	.	14	4
C[C@H](CO)N1C[C@H](C)[C@H](CN(C)C(=O)Cc2ccccc2)OCCCC[C@H](C)Oc2ccc(NS(=O)(=O)c3cn(C)cn3)cc2C1=O	.	.	3	.	11	-12
O=C(CCl)N1c2ccccc2Oc2ccc3ccccc3c21	11	88*	-21	-8	-48	-114
COc1ccc2c3c([nH]c2c1)[C@H](CO)N(S(C)(=O)=O)CC31CN(C(=O)Cc2cccnc2)C1	.	.	.	.	-7	-5
CCCCCc1cc(=O)oc2c(C(CCN(CC)CC)c3cc(OC)c(OC)c(OC)c3)c(OC)cc(OC)c12 (stereo unspecified)	21	93*	15	0	.	51*
C[C@@H](NC(=O)C[C@@H]1C=C[C@H](NC(=O)C2CCC2)[C@@H](CO)O1)c1ccccc1	.	.	-9	.	-9	-6
CCOc1ccc(N(CC(=O)Nc2ccc(C)cc2)S(=O)(=O)c2c(C)noc2C)cc1	18	-2	13	8	-13	7
C[C@@H]1CN([C@H](C)CO)C(=O)c2cc(NS(=O)(=O)c3ccc(F)cc3)ccc2O[C@H]1CN(C)C(=O)Nc1ccc(C(F)(F)F)cc1	.	.	8	.	-1	-3
C[C@H]1CCCCO[C@@H](CN(C)C(=O)CCCN(C)C)[C@@H](C)CN([C@@H](C)CO)C(=O)c2cc(NS(=O)(=O)c3ccc(Cl)cc3)ccc2O1	.	.	2	.	-29	-7
COc1cc(/C=C/C(O)=C/C(=O)/C=C/c2ccc(O)cc2)ccc1O	-30	15	63*	-13	-1	20
C[n+]1cc2c3c(ccc2c2ccc4cc5c(cc4c21)OCO5)OCO3	.	.	109*	.	101*	59*
COc1ccc2c3c(n(C)c2c1)[C@H](CO)N(C(=O)CC1CC1)CC31CN(Cc2ccccc2)C1	.	.	5	.	3	2
Cc1ccccc1OCC(O)CNC1CCC(NCC(O)COc2ccccc2C)CC1 (stereo unspecified)	97*	99*	114*	-35	13	69*
C[C@@H]1CN([C@@H](C)CO)S(=O)(=O)c2ccc(/C=C/c3ccccc3)cc2O[C@H]1CN(C)C(=O)c1ccccc1	.	.	71*	.	24	31
Cc1ccccc1N1CCN(C2=NC(=O)/C(=C\c3cccs3)S2)CC1	7	-24	-97	-2	-100	-17
COCC(=O)N(C)C[C@@H]1Oc2ncc(C3=CCCCC3)cc2C(=O)N([C@@H](C)CO)C[C@H]1C	.	.	.	.	31	-11
CC(C)c1ccc(Oc2cccc3c2S(=O)(=O)N(C2CCCC2)CC(COCc2ccccc2)O3)cc1 (stereo unspecified)	86*	12	1	9	-4	22
CC(C)NC(=O)Nc1ccc2c(c1)C(=O)N([C@H](C)CO)C[C@H](C)[C@@H](CN(C)C(=O)CCC(F)(F)F)OCCCC[C@@H](C)O2	.	.	-1	.	7	.
CSc1ccc2c(c1)C(N1CCN(C)CC1)Cc1ccccc1S2 (stereo unspecified)	1	31	-1	89*!	1	4
Cc1cc(C)c(Cc2c(C)nc3c(C(=O)NCc4ccco4)cnn3c2C)c(C)c1	62	21	.	12	56*	34
SMILES	Shn3 3UTR inh	TRPM1 prom inh	PAX8 reporter	LMP1 NFkB inh	LGR2 antag	EWS-Fli block
COCC(=O)N1[C@H](C#N)[C@H](c2ccccc2-c2cccc(F)c2)[C@@H]1CO	.	.	-11	.	-2	-5
C[C@@H]1CCCCO[C@@H](CN(C)Cc2ccc(C(=O)O)cc2)[C@@H](C)CN([C@H](C)CO)C(=O)c2cc(NC(=O)Nc3ccccc3)ccc2O1	.	.	-7	.	2	-3
O=C(NC(Cc1c[nH]c2ccccc12)C(=O)Nc1ccc(F)c([N+](=O)[O-])c1)c1cccs1 (stereo unspecified)	15	-8	26	50*	17	.
CCOC(=O)N1CCC(N2C(=O)c3ccccc3C2Nc2cc(Cl)c(OC)cc2OC)CC1 (stereo unspecified)	20	-8	4	75*	-5	-1
COc1ccccc1CNC(=O)C[C@@H]1CC[C@@H](NC(=O)CN(C)C)[C@H](CO)O1	.	.	-5	.	-19	5
CCOC(=O)c1cnn(CCOC(=O)c2cccs2)c1NC(=O)c1cccs1	16	0	.	1	7	.
C[C@H]1CN([C@@H](C)CO)C(=O)Cc2cc(NC(=O)Nc3ccc4c(c3)OCO4)ccc2O[C@@H]1CN(C)C	.	.	-17	.	-13	-15
CCCCC(c1nnnn1CCOC)N1CCN(CC)CC1 (stereo unspecified)	16	5	2	1	.	.
Cc1noc(C)c1NC(=O)Nc1cccc2c1O[C@H](CN(C)S(=O)(=O)c1cccs1)[C@H](C)CN([C@H](C)CO)C2=O	.	.	.	.	15	-3
CCn1c(SCC(=O)N/N=C/c2ccc(OC)c(OC)c2)nc2ccccc21	26	-9	.	16	-40	.
COCCCNC(=O)CN1C(=O)COc2ccc(S(=O)(=O)N3CCOCC3)cc21	0	3	0	57*	-1	.
O=C(CCl)N(CCc1ccccc1)CCc1ccccc1	-6	0	-21	-7	-1	59*
Cc1cccc(/C=C2/Sc3ccc(C(=O)NCCN4CCCC4)cc3NC2=O)c1	-3	89*	11	-6	-61	.
COc1ccc(C=C2OC(=O)C(C(C)=O)=C2O)cc1	-54	.	-31	51*	4	18

Assay outcomes: PubChem BioAssay, Broad Institute
